Assay outcomes (PubChem)
JMJD2A Tudor = qHTS Assay for Inhibitors of JMJD2A-Tudor Domain | 390,000 tested, 4.4% active | AID 504339, 2011 | AlphaScreen JMJD2A-Tudor / H3K4me3 peptide binding | Potency, µM (series often up to 114 µM), for the others: at the top dose activity change, negative = inhibition, hits mostly inhibitors; further: on the % scale 0 is the no-effect control and ±100 the full control effect; nearly all actives have a fitted effect of over 50% in size
PLK1 PBD block = qHTS for Inhibitors of PLK1-PDB (polo-like kinase 1 - polo-box domain): Primary Screen | Serine/threonine-protein kinase PLK1 (Homo sapiens), P53350 | Plk1 PBD binding of FITC phosphopeptide, fluorescence polarization | Potency, µM, inactives show max response, negative = inhibition, usual class: inhibitors | 360,000 tested, 2.8% active; further: series mostly up to about 57 µM; on the % scale 0 is the no-effect control and ±100 the full control effect; nearly all actives have a fitted effect of over 65% in size
BAZ2B inh = qHTS Assay for Inhibitors of BAZ2B; Bromodomain adjacent to zinc finger domain protein 2B (Homo sapiens), Q9UIF8; AlphaScreen BAZ2B-H3K14Ac peptide displacement; Potency, µM (doses to about 114 µM), inactives show at the top dose activity change, negative = inhibition, actives largely listed as inhibitors; 360,000 tested, 4.4% active; further: on the % scale 0 is the no-effect control and ±100 the full control effect; nearly all actives have a fitted effect of over 60% in size
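Inhibition is scored as reduced AlphaScreen emission. The BAZ2B/b-H3(5-23)K14Ac complex (50 nM each) in PBS pH 7.4, 0.01% Tween-20 meets compound (up to 110 uM) for 30 min at RT before bead addition.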
G9a block = qHTS Assay for Inhibitors of Histone Lysine Methyltransferase G9a; Histone-lysine N-methyltransferase EHMT2 (Homo sapiens), Q96KQ7; G9a H3K9 monomethylation, AlphaScreen, 2 h; Potency, µM (series often up to 102 µM), inactives show at the top dose activity, negative = inhibition, actives largely listed as inhibitors; 350,000 tested, 8.8% active; AID 504332, 2011; further: on the % scale 0 is the no-effect control and ±100 the full control effect; nearly all actives have a fitted effect of over 75% in size
Target sequence (Q96KQ7 913-1193 limits assumed): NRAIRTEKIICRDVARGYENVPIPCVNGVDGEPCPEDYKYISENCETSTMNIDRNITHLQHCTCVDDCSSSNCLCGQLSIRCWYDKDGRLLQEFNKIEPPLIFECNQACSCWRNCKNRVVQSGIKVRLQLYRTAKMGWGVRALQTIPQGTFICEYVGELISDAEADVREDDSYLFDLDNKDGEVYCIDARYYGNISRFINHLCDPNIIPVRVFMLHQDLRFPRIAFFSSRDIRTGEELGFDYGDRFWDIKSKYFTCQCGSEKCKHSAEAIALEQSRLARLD
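Signal arises when biotinylated H3K9 peptide, once monomethylated, bridges streptavidin donor and antibody-captured acceptor beads. Enzyme at 20 nM was preincubated 15 min with test compounds; peptide 500 nM and SAM 20 uM then reacted for 2 h.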
VDR inh = Inhibitors of the vitamin D receptor (VDR): qHTS. AID 504847, 2011. Potency, µM, for the others: max response, negative = inhibition, actives largely listed as inhibitors. Vitamin D3 receptor (Homo sapiens), P11473. 400,000 tested, 0.93% active. VDR-SRC2-3 peptide fluorescence polarization, 2 h; further: on the % scale 0 is the no-effect control and ±100 the full control effect
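FP read-out; VDR + SRC2-3 coactivator peptide; 23 nl compound by pintool; 2 h RT incubation; reagents held at 4 deg C, protected from light.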
HP1b chromo inh = HTS for Inhibitors of HP1-beta Chromodomain Interactions with Methylated Histone Tails | Chromobox protein homolog 1 (Homo sapiens), P83916 | AlphaScreen HP1-beta / biotin-H3K9me3 peptide binding | Potency, µM (doses to about 114 µM), for inactives: at the top dose activity change, negative = inhibition, most hits filed as inhibitors | 390,000 tested, 0.56% active; further: nearly all actives have a fitted effect of over 70% in size
Target sequence (P83916 whole entry, looked up): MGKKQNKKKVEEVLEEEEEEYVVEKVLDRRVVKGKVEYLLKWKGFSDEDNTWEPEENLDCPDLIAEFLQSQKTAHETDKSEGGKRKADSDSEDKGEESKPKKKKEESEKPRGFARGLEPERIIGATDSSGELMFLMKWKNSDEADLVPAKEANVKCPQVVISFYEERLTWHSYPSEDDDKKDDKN
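Compound inhibition of the preformed complex between 50 nM HP1-beta and 50 nM biotinylated H3K9me3 peptide was read by AlphaScreen. Buffer was PBS pH 7.4 with 0.01% Tween-20. Incubations ran 30 min at room temperature, with 10 ug/mL donor/acceptor beads.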
Active calls of the source: *; [ ] = another dose, or the depositor's remark. An excerpt weighted towards active compounds, which were near 11% of everything screened. The call rests on the fitted dose curve; in most records, active means well fitted curve in the direction sought with a large enough effect; inconclusive means small, poorly fitted or top-dose-only effect, or another doubt; inactive means no such curve, though single readings can be large; an effect the other way counts as inactive or inconclusive. Potency means the concentration at half of the fitted maximal effect.

`Cc1cc(O)c2c(c1)C(=O)c1cccc(O)c1C2=O` gave BAZ2B inh -31%, G9a block inconclusive and VDR inh 14µM*.
Screening COc1cc(C(=O)Nc2ccccc2NC(=O)c2cc(OC)c(OC)c(OC)c2)cc(OC)c1OC returned JMJD2A Tudor -22%, PLK1 PBD block -6%, BAZ2B inh 3%, G9a block 15%, VDR inh 4% and HP1b chromo inh 21%.
For CCn1ccnc1CN(C)Cc1cn[nH]c1-c1ccc(OC)c(F)c1 the results were JMJD2A Tudor inconclusive, PLK1 PBD block -14%, BAZ2B inh -30%, G9a block inconclusive, VDR inh -6% and HP1b chromo inh -29%.
For CS(=O)(=O)N1CCN(C/C=C/c2ccccc2)CC1 the results were JMJD2A Tudor -2%, PLK1 PBD block -6%, BAZ2B inh -11%, G9a block inconclusive, VDR inh 15% and HP1b chromo inh 43%.
COc1cccc(OC)c1C(=O)Nc1cc(Cl)ccc1N1CCOCC1 was read as JMJD2A Tudor -20%, PLK1 PBD block -7%, BAZ2B inh 12%, G9a block inconclusive, VDR inh 18% and HP1b chromo inh 4%.
`COc1cccc2oc(-c3ccco3)cc(=O)c12` gave JMJD2A Tudor -8%, PLK1 PBD block 21µM*, BAZ2B inh -2%, G9a block 5.6µM*, VDR inh inconclusive and HP1b chromo inh 41%.
CC(=O)N1c2ccc(S(=O)(=O)NCC3CCC(C(=O)N4CCCC(C)C4)CC3)cc2CC1C (stereo unspecified) was read as JMJD2A Tudor inconclusive, PLK1 PBD block 21µM*, BAZ2B inh -32%, G9a block 62%, VDR inh inconclusive and HP1b chromo inh 9%.
For O=C1N=C(N2CCCC2)S/C1=C\c1ccccc1 the results were JMJD2A Tudor 56µM*, PLK1 PBD block 30µM*, BAZ2B inh 13%, G9a block -8%[59 µM], VDR inh inconclusive and HP1b chromo inh -16%.
For CC(=O)c1cc(CN2CCN(C3CCCCC3)C(CCO)C2)cs1 (stereo unspecified) the results were JMJD2A Tudor 0%, PLK1 PBD block -3%, BAZ2B inh 1%, G9a block 27%, VDR inh -12% and HP1b chromo inh 16%.
For Cc1cc(Cl)c(OCCOCCN2CCN(C)CC2)c(Br)c1 the results were JMJD2A Tudor 7.9µM*, PLK1 PBD block 2%, BAZ2B inh 50µM*, G9a block inconclusive, VDR inh -3% and HP1b chromo inh inconclusive.
`CCOc1cc2c3c(c1)C(C)CC(C)(C)N3C(=O)C2=O` (stereo unspecified) gave JMJD2A Tudor -30%, PLK1 PBD block -9%, BAZ2B inh -10%, G9a block -48%[59 µM], VDR inh inconclusive and HP1b chromo inh inconclusive.
`COc1ccccc1C(=O)Nc1ccc(N2CCN(Cc3ccccc3)CC2)cc1` gave JMJD2A Tudor inconclusive, PLK1 PBD block 1%, BAZ2B inh 45µM*, G9a block inconclusive, VDR inh 13% and HP1b chromo inh inconclusive.
Screening Cc1ccc(NC(=O)CN(C)C(=O)c2n[nH]c(=O)c3ccccc23)cc1 returned JMJD2A Tudor -10%, PLK1 PBD block -7%, BAZ2B inh -16%, G9a block 1%, VDR inh 8% and HP1b chromo inh 31%.
Screening CNC(=S)Nc1sc2c(c1C(=O)OC)CCC2 returned JMJD2A Tudor 89µM*, PLK1 PBD block -20%, BAZ2B inh 4%, G9a block 16µM*, VDR inh -2% and HP1b chromo inh 5%.
Screening S=C(NCCc1ccccc1)Nc1ccc(Nc2ccccc2)cc1 returned JMJD2A Tudor 18µM*, PLK1 PBD block inconclusive, BAZ2B inh 8.9µM*, VDR inh -3% and HP1b chromo inh 11µM*.
CSc1ccccc1NC(=O)CN(C)C(=O)C(C)SCc1nc2sc(C)c(C)c2c(=O)[nH]1 (stereo unspecified) was read as JMJD2A Tudor 7%, PLK1 PBD block 1%, VDR inh -9% and HP1b chromo inh 36%.
Screening O=C(CSc1nnc(CNc2ccc(F)cc2)o1)OC1CCCCC1 returned JMJD2A Tudor inconclusive, PLK1 PBD block 21µM*, BAZ2B inh 4%, VDR inh inconclusive and HP1b chromo inh -15%.
`COn1c2c(c3c4no[n+]([O-])c4ccc31)CCCC2` gave JMJD2A Tudor -15%, PLK1 PBD block 0%, BAZ2B inh -28%, G9a block -16%, VDR inh -7% and HP1b chromo inh 11%.
Cc1nc2ccccc2c(=O)n1/N=C/c1ccccn1 was read as JMJD2A Tudor -22%, PLK1 PBD block 0%, BAZ2B inh -7%, G9a block 28µM*, VDR inh -3% and HP1b chromo inh 8%.
`C/C(=N\NC(=O)c1cnccn1)c1ccc([N+](=O)[O-])cc1` gave JMJD2A Tudor 22µM*, PLK1 PBD block 5%, BAZ2B inh -4%, G9a block 10%, VDR inh 18% and HP1b chromo inh 14%.
Screening Fc1ccc(-c2nnc3sc(C4COc5ccccc5O4)nn23)cc1 (stereo unspecified) returned JMJD2A Tudor -15%, PLK1 PBD block -8%, BAZ2B inh -5%, G9a block -38%, VDR inh 19% and HP1b chromo inh 6%.
`S=c1[nH]nc(-c2ccccc2)n1/N=C/c1ccc(Cl)cc1` gave JMJD2A Tudor inconclusive, PLK1 PBD block -23%, BAZ2B inh -30%, G9a block 2.5µM*, VDR inh 3% and HP1b chromo inh 11%.
For CCNC(=S)Nc1ccc(N(c2ccccc2)C(C)C)cc1 the results were JMJD2A Tudor inconclusive, PLK1 PBD block inconclusive, BAZ2B inh -36%, G9a block inconclusive, VDR inh -16% and HP1b chromo inh -19%.
Screening Cn1c(=O)c([N+](=O)[O-])c(NCCCn2ccnc2)c2ccccc21 returned JMJD2A Tudor -5%, PLK1 PBD block -1%, BAZ2B inh -7%, VDR inh 2% and HP1b chromo inh 25%.
`CN1CCN(/N=C/c2ccc(OCc3ccccc3)cc2)CC1` gave JMJD2A Tudor inconclusive, PLK1 PBD block -10%, BAZ2B inh inconclusive, VDR inh -19% and HP1b chromo inh -16%.
